Results filed as inconclusive are left out. Calls of active or inactive are those of the source. The calls were made as follows: active = hit-call score of the fitted dose curve at least 0.9, where 1 is the maximum; inconclusive = response in the unintended direction; inactive = score below 0.9.
Experiment: TOX21_p53_BLA_p3_viability: Viability Assessment in the Tox21 HCT-116 p53 Agonism Beta-lactamase Assay, Phase 3 (AID 2283593);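 also: cells exposed to compound for 16 h before reading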
Excerpt: TOX21_p53_BLA_p3 is a cell-based, single-readout assay that uses HCT116, a human intestinal cell line, […] in a 1536-well plate.TOX21_p53_BLA_p3_viability is an assay readout measuring cellular ATP content and detected with CellTiter-Glo Luciferase-coupled ATP quantitation.TOX21_p53_BLA_p3_viability used a type of viability reporter where loss-of-signal activity can be used to understand changes in the cell viability. Furthermore, this assay endpoint can be referred to as a secondary readout, because this assay has produced multiple assay endpoints where this one serves a viability function. To generalize the intended target to other relatable targets, this assay endpoint is annotated to the cell cycle intended target family, where the subfamily is cytotoxicity.
Thawing Method: Place 14 mL of pre-warmed thaw medium into a 15 mL of conical tub. Remove the vial of cells to be thawed from liquid nitrogen and thaw rapidly by placing at 37C in a water bath with gentle agitation for 1-2 minutes. Decontaminate the vial by wiping with 70% ethanol before opening in a biological safety cabinet. Transfer the vial contents drop-wise into 14 mL of thaw medium in a sterile 15-mL conical tub. Centrifuge cells at 900 rpm for 4 minutes and resuspend in thaw medium. Transfer contents to the T75 tissue culture flask containing Thaw Medium and place flask in a humidified 37C/5% CO2 incubator. Switch to growth medium at first passage.Propagation Method: Aspirate medium, rinse once in DPBS, add 0.25% Trypsin/EDTA and swirl to coat the cell evenly. Add an equal volume of Growth Medium to inactivate Trypsin after 2-3 minutes incubation at 37C. Centrifuge cells at 900 rpm for 4 minutes and resuspend in growth medium. Cell should be passage or fed at least twice a week.Assay Protocol: Harvest cells from culture in growth medium and resuspend in assay medium. 2.2 Dispense 4000 cells/5 uL/well into 1536-well black/clear bottom plates using a Multidrop dispenser. After the cells were incubated at 37C for 5 hours, 23 nL of compounds dissolved in DMSO were transferred to the assay plate by a PinTool resulting in a 217-fold dilution. Incubate the plates for 16 hours at 37C, 5% CO2. Add 1 uL of 6X LiveBLAzer FRET B/G (CCF4-AM) Substrate Mixture to each well using a BioRAPTR dispenser and incubate the plates at room temperature for 2 hours. Measure fluorescence intensity at 460 and 530 nm emission and 405 nm excitation by an Envision detector. Data is expressed as the ratio of 460nm/530nm emissions. Add 4 uL of Cell-titer Glo to each well using BioRAPTR and incubate the plates at room temperature for […]. For cell viability readout that measures cytotoxicity, 4 ul/well of CellTiter-Glo reagent was added into the assay plates using a Flying Reagent Dispenser. After 30 min incubation at room temperature, the luminescence intensity in the plates was measured using a ViewLux plate reader.
For `C=CC(C)CCC=C(C)C` (stereo not given), the outcome was “inactive”. In the case of `COc1cc(Cl)ccc1Cl`, the outcome was “inactive”. For `CC(=O)c1ccc(C(C)=O)cc1`, the outcome was “inactive”. For `CC1CCCCN1CCCOC(=O)c1ccccc1` (stereo not given), the outcome was “inactive”. For `CCCCOC(=O)CC#N`, the outcome was “inactive”. For `CN(C)CCCNCCCN`, the outcome was “inactive”. In the case of `CC(C)(C)N(CCO)CCO`, the outcome was “inactive”. In the case of `CN[C@@H]1[C@@H](O)[C@@H](O[C@@H]2[C@@H](O)[C@H](O[C@H]3O[C@H](CN)[C@@H](O)[C@H](O)[C@H]3O)[C@@H](N)C[C@H]2NC(=O)C(O)CN)OC[C@]1(C)O` (stereo not given in full), the outcome was “inactive”. In the case of `O=C(Oc1ccccc1C(=O)O)c1ccccc1O`, the outcome was “inactive”. With `CC(C)(C)CC(C)(C)c1ccc(Nc2ccc(C(C)(C)CC(C)(C)C)cc2)cc1` the outcome was “inactive”. In the case of `NC(CO)C(=O)NNCc1ccc(O)c(O)c1O` (stereo not given), the outcome was “inactive”. For `C=CCSSCCC`, the outcome was “inactive”. For `CC(=O)OCC(=O)[C@@]1(O)[C@H](C)C[C@H]2[C@@H]3C[C@H](F)C4=CC(=O)C=C[C@]4(C)[C@H]3[C@@H](O)C[C@@]21C`, the outcome was “inactive”. With `Cc1c(O)cc2c(c1C)O[C@](C)(CCC[C@H](C)CCC[C@H](C)CCCC(C)C)CC2` the outcome was “inactive”. With `Nc1ccc(C(=O)NCC(=O)O)cc1` the outcome was “inactive”. With `CC#N` the outcome was “inactive”. With `Cn1c(N)nc2nc[nH]c2c1=O` the outcome was “inactive”. For `CCCCCCOC(=O)c1cccnc1`, the outcome was “inactive”. In the case of `CC[C@@H](N)CO`, the outcome was “inactive”. In the case of `CC(O)CCCCn1c(=O)c2c(ncn2C)n(C)c1=O` (stereo not given), the outcome was “inactive”. With `Cc1ccc(Cl)cc1Cl` the outcome was “inactive”. For `CNS(=O)(=O)Cc1ccc2[nH]cc(CCN(C)C)c2c1`, the outcome was “inactive”. With `CCCCNc1c(C(=O)OCC)c(C)nc2c1cnn2CC` the outcome was “inactive”. For `Cc1cccc(C)c1NC(=O)NC1=CCCN1C`, the outcome was “inactive”. With `C[C@H]1O[C@H](O[C@H]2[C@H](O)[C@@H](O)[C@@H](O[C@H]3[C@H](O)[C@@H](O)[C@H](O)O[C@@H]3CO)O[C@@H]2CO)[C@H](O)[C@@H](O)[C@@H]1N[C@H]1C=C(CO)[C@@H](O)[C@H](O)[C@H]1O` the outcome was “inactive”. With `COCCOC(=O)CC#N` the outcome was “inactive”. In the case of `CCCCC(=O)O[C@]1(C(=O)CO)CC[C@H]2[C@@H]3CCC4=CC(=O)CC[C@]4(C)[C@H]3[C@@H](O)C[C@@]21C`, the outcome was “inactive”. For `COCc1ccc(COC)cc1`, the outcome was “inactive”. With `CC(C)(O)CCC(C)(C)O` the outcome was “inactive”. With `CC1(C)O[C@@H]2C[C@H]3[C@@H]4CCC5=CC(=O)CC[C@]5(C)[C@@]4(F)[C@@H](O)C[C@]3(C)[C@]2(C(=O)CCl)O1` the outcome was “inactive”. For `COC(=O)CC[C@H](N)C(=O)O`, the outcome was “inactive”. For `CCCCS(=O)(=O)N[C@@H](Cc1ccc(OCCCCC2CCNCC2)cc1)C(=O)O`, the outcome was “inactive”. For `CCCCOCCOC(=O)CCCCCCCCC(=O)OCCOCCCC`, the outcome was “inactive”. In the case of `C=C(C)C(=O)OCCOCC`, the outcome was “inactive”. With `Nc1nc(NC2CC2)c2ncn([C@H]3C=C[C@@H](CO)C3)c2n1` the outcome was “inactive”. With `CN1C(C(=O)Nc2ccccn2)C(=O)c2sc(Cl)cc2S1(=O)=O` (stereo not given) the outcome was “inactive”. For `CCN(CC)CC(=O)Nc1c(C)cccc1C`, the outcome was “inactive”. In the case of `CCC(=O)c1cccc(Cl)c1`, the outcome was “inactive”. In the case of `O=P(O)(O)OP(=O)(O)OP(=O)(O)O`, the outcome was “inactive”. For `CCNC(=O)[C@@H]1CCCN1C(=O)[C@H](CCCN=C(N)N)NC(=O)[C@H](CC(C)C)NC(=O)[C@@H](CC(C)C)NC(=O)[C@H](Cc1ccc(O)cc1)NC(=O)[C@H](CO)NC(=O)[C@H](Cc1c[nH]c2ccccc12)NC(=O)[C@H](Cc1cnc[nH]1)NC(=O)[C@@H]1CCC(=O)N1`, the outcome was “inactive”.

— PubChem BioAssay (EPA / NIEHS)
